Source: the supplement of paper PMC10849652
Targets with a hit are over-represented here; the source holds about 8,800 in all. About 0.5% of all pairs of compound and target were hits. Values without a mark were called inactive.

Legend:
Assay in all cases: log2 fold change, soluble protein after heating vs DMSO (PISA); higher = thermal stabilisation; K562 lysate, 10 uM; active = over 0.2 and 3.5 SD of the protein, either way, in both replicates (recomputed)
[1] = compound: NCC(=O)Nc1ccc(-n2nc(C(F)(F)F)cc2-c2ccc3c(ccc4ccccc43)c2)cc1
Method in brief: (§1)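 Log-two fold change in thermal stability relative to solvent controls is reported from duplicates. For each sample, crude K562 extract from dounce-homogenised pellets in PBS pH 7.4 with 1 mM MgCl2, at 1 mg/mL protein, was treated with 10 μM compound for 30 min. Aliquots heated for 3 min across 48°C-58°C were pooled, brought to 0.5% NP-40 at 4°C and cleared at 21,000xg for 90 min. The supernatant was quantified by TMTpro 16plex LC-MS/MS with channel sums equalised.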

vorinostat = compound: O=C(CCCCCCC(=O)Nc1ccccc1)NO [vorinostat]
Method in brief: as §1

silmitasertib = compound: O=C(O)c1ccc2c(c1)nc(Nc1cccc(Cl)c1)c1ccncc12 [silmitasertib]
Method in brief: as §1

[2] = compound: O=C1NC(=O)C(c2cnc3ccccn23)=C1c1cn2c3c(cc(F)cc13)CN(C(=O)N1CCCCC1)CC2
Method in brief: as §1

entospletinib = compound: c1cn2cc(-c3ccc4cn[nH]c4c3)nc(Nc3ccc(N4CCOCC4)cc3)c2n1 [entospletinib]
Method in brief: as §1

UniProt Q9NYQ8, sequence (Q9NYQ8 whole entry, looked up): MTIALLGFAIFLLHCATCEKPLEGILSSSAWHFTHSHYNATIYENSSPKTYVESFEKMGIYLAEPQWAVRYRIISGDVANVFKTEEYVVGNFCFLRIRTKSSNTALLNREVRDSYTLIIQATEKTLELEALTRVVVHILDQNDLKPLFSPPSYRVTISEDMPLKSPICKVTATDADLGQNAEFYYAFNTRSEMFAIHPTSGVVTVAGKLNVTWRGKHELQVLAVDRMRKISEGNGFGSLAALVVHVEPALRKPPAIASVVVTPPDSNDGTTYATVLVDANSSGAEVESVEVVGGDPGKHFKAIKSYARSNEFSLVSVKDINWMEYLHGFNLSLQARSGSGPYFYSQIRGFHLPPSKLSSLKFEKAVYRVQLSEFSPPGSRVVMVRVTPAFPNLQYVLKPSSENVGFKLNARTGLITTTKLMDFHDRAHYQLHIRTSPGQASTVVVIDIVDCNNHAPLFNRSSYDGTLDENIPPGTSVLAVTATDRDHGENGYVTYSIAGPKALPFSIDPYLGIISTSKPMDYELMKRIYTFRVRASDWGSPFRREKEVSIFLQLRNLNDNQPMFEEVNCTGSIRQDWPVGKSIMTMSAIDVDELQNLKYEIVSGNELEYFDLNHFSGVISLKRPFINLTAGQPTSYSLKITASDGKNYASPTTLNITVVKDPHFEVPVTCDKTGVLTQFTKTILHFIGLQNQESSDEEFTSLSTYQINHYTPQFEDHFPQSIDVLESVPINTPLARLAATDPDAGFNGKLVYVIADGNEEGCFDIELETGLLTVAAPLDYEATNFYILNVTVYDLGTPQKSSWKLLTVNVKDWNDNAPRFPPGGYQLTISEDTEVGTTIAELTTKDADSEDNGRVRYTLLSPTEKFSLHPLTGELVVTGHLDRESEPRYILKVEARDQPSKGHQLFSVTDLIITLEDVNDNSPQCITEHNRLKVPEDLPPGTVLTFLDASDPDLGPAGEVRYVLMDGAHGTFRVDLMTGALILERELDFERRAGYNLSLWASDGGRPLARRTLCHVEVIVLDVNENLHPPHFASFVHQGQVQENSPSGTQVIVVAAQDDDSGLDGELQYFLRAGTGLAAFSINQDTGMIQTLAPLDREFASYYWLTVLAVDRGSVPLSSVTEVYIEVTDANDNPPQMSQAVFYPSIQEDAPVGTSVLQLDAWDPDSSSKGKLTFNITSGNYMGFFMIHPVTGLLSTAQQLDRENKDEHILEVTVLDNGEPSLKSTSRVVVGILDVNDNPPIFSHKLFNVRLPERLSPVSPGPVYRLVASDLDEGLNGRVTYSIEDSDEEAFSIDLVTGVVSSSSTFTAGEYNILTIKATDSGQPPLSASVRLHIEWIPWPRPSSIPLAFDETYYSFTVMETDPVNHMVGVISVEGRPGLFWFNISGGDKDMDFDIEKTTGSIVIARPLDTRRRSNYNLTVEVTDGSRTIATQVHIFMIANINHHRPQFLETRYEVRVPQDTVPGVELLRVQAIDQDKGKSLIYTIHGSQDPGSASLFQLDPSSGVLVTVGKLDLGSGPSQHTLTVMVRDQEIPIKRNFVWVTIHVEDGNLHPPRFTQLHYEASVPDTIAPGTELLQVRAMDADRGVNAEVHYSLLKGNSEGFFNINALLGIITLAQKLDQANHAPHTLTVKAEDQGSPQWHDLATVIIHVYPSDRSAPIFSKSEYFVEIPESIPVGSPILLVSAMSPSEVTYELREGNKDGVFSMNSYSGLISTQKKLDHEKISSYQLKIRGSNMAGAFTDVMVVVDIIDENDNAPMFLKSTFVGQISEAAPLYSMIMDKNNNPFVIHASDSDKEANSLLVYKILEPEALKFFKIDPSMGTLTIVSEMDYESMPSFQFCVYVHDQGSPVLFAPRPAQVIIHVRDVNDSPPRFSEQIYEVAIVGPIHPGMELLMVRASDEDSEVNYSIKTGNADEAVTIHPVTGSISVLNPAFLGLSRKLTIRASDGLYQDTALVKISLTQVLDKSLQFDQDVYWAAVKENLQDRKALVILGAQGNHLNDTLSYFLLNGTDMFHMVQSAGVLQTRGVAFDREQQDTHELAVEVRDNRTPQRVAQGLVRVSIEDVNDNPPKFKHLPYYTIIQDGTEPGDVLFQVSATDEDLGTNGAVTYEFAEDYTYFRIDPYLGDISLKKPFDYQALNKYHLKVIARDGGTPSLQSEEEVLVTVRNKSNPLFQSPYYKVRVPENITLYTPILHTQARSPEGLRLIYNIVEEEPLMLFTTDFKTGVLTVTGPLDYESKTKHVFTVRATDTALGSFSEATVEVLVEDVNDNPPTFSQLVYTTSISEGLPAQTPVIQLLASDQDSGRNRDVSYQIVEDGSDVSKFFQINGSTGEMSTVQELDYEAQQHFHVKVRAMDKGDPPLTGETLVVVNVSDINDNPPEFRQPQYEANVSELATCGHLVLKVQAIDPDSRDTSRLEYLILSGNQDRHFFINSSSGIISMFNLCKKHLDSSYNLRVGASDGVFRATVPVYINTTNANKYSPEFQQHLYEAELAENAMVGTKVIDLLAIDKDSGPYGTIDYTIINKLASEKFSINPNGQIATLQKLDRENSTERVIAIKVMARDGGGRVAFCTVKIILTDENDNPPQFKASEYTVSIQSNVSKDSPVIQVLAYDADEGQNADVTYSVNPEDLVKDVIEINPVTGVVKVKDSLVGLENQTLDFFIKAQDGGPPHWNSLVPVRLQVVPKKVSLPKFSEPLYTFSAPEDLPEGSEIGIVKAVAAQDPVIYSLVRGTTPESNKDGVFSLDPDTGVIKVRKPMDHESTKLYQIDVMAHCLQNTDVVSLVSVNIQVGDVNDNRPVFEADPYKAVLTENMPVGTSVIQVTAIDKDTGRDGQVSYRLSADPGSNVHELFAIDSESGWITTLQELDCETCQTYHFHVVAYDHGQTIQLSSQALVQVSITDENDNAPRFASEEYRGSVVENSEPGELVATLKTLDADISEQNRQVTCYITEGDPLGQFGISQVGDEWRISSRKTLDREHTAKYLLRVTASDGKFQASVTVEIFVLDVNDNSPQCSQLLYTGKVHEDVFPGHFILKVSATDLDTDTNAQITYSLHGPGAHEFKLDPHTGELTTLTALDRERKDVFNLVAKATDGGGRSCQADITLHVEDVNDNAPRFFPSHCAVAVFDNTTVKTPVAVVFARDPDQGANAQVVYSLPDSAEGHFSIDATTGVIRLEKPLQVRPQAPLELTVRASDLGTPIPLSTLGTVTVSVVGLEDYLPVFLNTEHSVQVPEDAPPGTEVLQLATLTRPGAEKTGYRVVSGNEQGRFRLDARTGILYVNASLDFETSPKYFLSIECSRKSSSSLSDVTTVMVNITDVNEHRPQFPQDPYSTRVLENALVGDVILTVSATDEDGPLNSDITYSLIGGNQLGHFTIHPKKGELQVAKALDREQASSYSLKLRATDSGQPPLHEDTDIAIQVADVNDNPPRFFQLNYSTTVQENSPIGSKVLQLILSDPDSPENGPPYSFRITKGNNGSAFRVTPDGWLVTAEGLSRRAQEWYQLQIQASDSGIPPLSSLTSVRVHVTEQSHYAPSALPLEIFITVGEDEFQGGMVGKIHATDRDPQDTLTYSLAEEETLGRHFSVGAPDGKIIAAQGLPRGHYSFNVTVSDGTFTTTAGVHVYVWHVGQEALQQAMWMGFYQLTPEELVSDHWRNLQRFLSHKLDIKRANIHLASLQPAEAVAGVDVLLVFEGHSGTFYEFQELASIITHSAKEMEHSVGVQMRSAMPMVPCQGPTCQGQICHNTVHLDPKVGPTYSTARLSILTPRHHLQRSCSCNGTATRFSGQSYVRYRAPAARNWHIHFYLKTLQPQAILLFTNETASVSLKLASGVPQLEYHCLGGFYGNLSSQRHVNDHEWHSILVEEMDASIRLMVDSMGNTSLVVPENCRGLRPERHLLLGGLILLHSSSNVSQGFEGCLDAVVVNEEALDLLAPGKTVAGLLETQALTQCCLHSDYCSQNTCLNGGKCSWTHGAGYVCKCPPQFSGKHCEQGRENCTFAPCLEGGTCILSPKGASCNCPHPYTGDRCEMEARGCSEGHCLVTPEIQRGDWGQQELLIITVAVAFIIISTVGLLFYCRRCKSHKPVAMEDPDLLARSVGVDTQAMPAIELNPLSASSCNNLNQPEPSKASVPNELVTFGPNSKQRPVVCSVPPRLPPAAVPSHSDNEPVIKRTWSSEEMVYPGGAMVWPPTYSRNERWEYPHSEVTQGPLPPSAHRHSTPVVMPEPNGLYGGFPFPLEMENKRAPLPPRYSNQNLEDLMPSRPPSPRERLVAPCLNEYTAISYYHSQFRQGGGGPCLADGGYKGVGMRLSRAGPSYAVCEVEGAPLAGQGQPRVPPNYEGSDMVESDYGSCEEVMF
UniProt Q9NRW4, sequence (Q9NRW4 whole entry, looked up): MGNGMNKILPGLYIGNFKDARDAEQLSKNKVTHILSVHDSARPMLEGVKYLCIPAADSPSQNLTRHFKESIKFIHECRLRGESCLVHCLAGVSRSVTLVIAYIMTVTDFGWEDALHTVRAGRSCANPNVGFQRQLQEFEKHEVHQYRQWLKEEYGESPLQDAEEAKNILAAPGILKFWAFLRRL
UniProt Q96I24, sequence (Q96I24 whole entry, looked up): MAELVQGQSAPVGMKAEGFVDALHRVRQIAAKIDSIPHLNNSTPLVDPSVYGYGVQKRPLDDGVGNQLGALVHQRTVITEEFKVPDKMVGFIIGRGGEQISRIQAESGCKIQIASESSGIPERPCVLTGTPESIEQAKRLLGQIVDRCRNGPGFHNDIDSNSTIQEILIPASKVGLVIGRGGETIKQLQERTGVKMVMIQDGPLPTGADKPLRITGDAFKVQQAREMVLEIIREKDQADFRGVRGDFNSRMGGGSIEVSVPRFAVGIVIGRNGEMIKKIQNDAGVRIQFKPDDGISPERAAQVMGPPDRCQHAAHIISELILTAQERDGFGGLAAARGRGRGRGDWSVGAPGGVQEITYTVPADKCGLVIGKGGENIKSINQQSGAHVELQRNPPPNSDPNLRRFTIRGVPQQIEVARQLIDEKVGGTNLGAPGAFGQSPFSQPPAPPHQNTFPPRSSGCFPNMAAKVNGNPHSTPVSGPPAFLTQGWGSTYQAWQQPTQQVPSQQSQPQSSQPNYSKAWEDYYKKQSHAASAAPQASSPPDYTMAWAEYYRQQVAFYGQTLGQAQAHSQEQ

Target | log2 fold change [1] | log2 fold change (vorinostat) | log2 fold change (silmitasertib) | log2 fold change [2] | log2 fold change (entospletinib)
DYNC1I2 isoform 5 (UniProt Q13409) | 0.009 | 0.126 | 0.03 | -0.005 | -0.007
FAM204A (UniProt Q9H8W3) | -0.057 | -0.211 | -0.095 | 0.044 | 
DUSP22 isoform 2 (UniProt Q9NRW4) | -0.025 | -0.102 | 0.002 |  | 
FTL (UniProt P02792) | -0.064 | 0.018 | 0.057 | 0.011 | -0.151
FARSB (UniProt Q9NSD9) | -0.01 | 0.015 | 0.013 | -0.013 | 0.011
FAM120B (UniProt Q96EK7) | -0.002 | -0.299 (active) | 0.041 | -0.022 | -0.001
FIGNL1 (UniProt Q6PIW4) | -0.016 | -0.484 (active) | 0.045 | 0 | 0.05
FBLL1 (UniProt A6NHQ2) | 0.006 | 0.094 | 0.034 | -0.017 | -0.014
EPRS (UniProt P07814) | -0.01 | -0.365 (active) | 0.037 | 0.009 | 0.021
FBXO38 (UniProt Q6PIJ6) | -0.029 | -0.393 | 0.34 | -0.159 | -0.173
FANCD2 isoform 1 (UniProt Q9BXW9) | 0.078 | -0.25 (active) | -0.012 | 0.008 | -0.005
FREM2 (UniProt Q5SZK8) | 0.094 | 0.048 | 0.085 | -0.11 | -0.003
FANCI (UniProt Q9NVI1) | 0.002 | -0.389 (active) | 0.062 | 0.018 | 0.039
EIF2B4 isoform 2 (UniProt Q9UI10) | 0.023 | -0.209 | 0.013 | -0.002 | 0.012
EHD2 (UniProt Q9NZN4) | 0.005 | -0.282 (active) | 0.073 | 0.018 | 0.032
EIF2B5 (UniProt Q13144) | 0.013 | -0.227 (active) | -0.009 | -0.029 | 0.013
EFCAB14 (UniProt O75071) | 0.039 | 0.327 (active) | -0.054 | 0.029 | 0.013
FAT2 (UniProt Q9NYQ8) | 0.393 | 0.001 | 0.098 | 0.178 | 0.162
DUS2 (UniProt Q9NX74) | -0.01 | -0.014 | 0.555 (active) | -0.037 | -0.042
GABPB1 isoform 3 (UniProt Q06547) | -0.012 | -0.41 (active) | 0.08 | 0.067 | -0.024
FAM53B (UniProt Q14153) | 0.056 | -0.06 | 0.049 | 0.02 | -0.003
FASTKD2 (UniProt Q9NYY8) | 0.008 | -0.524 (active) | 0.044 | 0.025 | 0.013
FXR1 (UniProt P51114) | -0.006 | -0.257 (active) | 0.045 | -0.041 | 0.023
FMNL1 isoform 3 (UniProt O95466) | 0.051 | -0.292 (active) | -0.01 | 0.071 | -0.066
FNBP1L (UniProt Q5T0N5) | 0.001 | -0.373 (active) | 0.102 | -0.041 | 0.017
GGT7 (UniProt Q9UJ14) | -0.094 | 0.244 (active) | -0.017 | 0.015 | -0.056
ERBIN isoform 8 (UniProt Q96RT1) | -0.016 | -0.008 | -0.001 | -0.017 | -0.002

Target | log2 fold change [1] | log2 fold change (vorinostat) | log2 fold change (silmitasertib) | log2 fold change [2] | log2 fold change (entospletinib)
GAPVD1 isoform 6 (UniProt Q14C86) | -0.033 | -0.292 (active) | 0.04 | -0.001 | -0.002
GEMIN4 (UniProt P57678) | -0.025 | -0.435 (active) | 0.1 | 0.019 | 0.034
ERAL1 (UniProt O75616) | -0.013 | -0.103 | 0.044 | -0.044 | -0.083
DTYMK (UniProt P23919) | -0.022 | -0.294 (active) | 0.071 | -0.023 | 0.061
EBP (UniProt Q15125) | 0.134 | 0.1 | -0.033 | 0.097 | 0.013
DYNC1I2 isoform 2 (UniProt Q13409) | 0.138 | 0.07 | 0.008 | 0.054 | 0.039
ENY2 (UniProt Q9NPA8) | -0.066 | 0.118 | -0.032 | 0.016 | -0.018
FUBP3 (UniProt Q96I24) | -0.001 | -0.325 (active) | -0.032 | 0.047 | -0.065
ENO1, A0A2R8YEM5 | -0.032 | 0.119 | -0.005 | 0.017 | 0.04
ELF2 (UniProt Q15723) | 0.03 | -0.25 | 0 | -0.011 | -0.03
EIF2AK1 (UniProt Q9BQI3) | -0.089 | -0.18 | 0.03 | -0.059 | 0.009
GEMIN2 (UniProt O14893) | 0.003 | -0.425 (active) | 0.002 | 0.04 | -0.005
DSN1 (UniProt Q9H410) | -0.028 | -0.358 (active) | -0.007 | 0.008 | -0.017
GAA (UniProt P10253) | -0.038 | -0.176 | -0.092 | -0.056 | 0.068
EDC4 (UniProt Q6P2E9) | 0.045 | -0.453 (active) | 0.011 | 0.004 | 0.02
DYRK1A (UniProt Q13627) | 0.021 | -0.253 | 0.247 (active) | 0.01 | 0.005
DUS3L (UniProt Q96G46) | 0.002 | -0.08 | 0.036 | -0.007 | 0.014
FOXJ3 (UniProt Q9UPW0) | -0.016 | -0.24 (active) | 0.114 | 0.019 | 0.022
FAM76B (UniProt Q5HYJ3) | -0.018 | 0.026 | 0 | 0.012 | -0.014
GIGYF2 (UniProt Q6Y7W6) | -0.001 | -0.252 (active) | -0.007 | -0.042 | 0.017
ESPL1 (UniProt Q14674) | 0.027 | -0.21 | 0.098 | 0.057 | -0.066
ENSA isoform 3 (UniProt O43768) | -0.029 | 0.144 | -0.019 | 0.003 | -0.014
FDFT1 (UniProt P37268) | -0.004 | -0.006 | 0.041 | 0.004 | 0.06
ECH1 (UniProt Q13011) | 0.041 | 0.081 | -0.026 | -0.052 | 0.022
FNTB (UniProt P49356) | 0.03 | 0.03 | -0.018 | -0.032 | -0.048
FYN (UniProt P06241) | -0.047 | 0.091 | -0.001 | -0.027 | 0.156
ECI2 (UniProt O75521) | 0.08 | 0.146 | 0.022 | 0.284 (active) | -0.033
